Screening data (PubChem BioAssay)
Shown are actives, neighbours in structure and some others; about 12% of the full set was active somewhere.
Pf growth 96h: inhibits malaria parasite growth, 96 h. P. falciparum luciferase reporter growth, 96 h. Potency, µM (titrated, usually from 28.7 µM), without a hit: top-dose activity change, negative = inhibition, usual class: inhibitors. 320,000 tested, 6.9% active. AID 504834; further: on the % scale 0 is the no-effect control and ±100 the full control effect
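Plates of compound plus infected erythrocytes (2% hematocrit, 0.05% parasitemia final) incubate 96 hours, 37 C, 5% CO2. Detection reagent added; reduced luminescence from the parasites' luciferase reporter flags inhibition.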
AMA1-RON2 inh: disrupts binding of P. falciparum AMA1 to RON2; AlphaScreen AMA1-biotinylated RON2 peptide binding; Potency, µM (doses to about 58.2 µM), inactives show top-dose activity change, negative = inhibition, hits mostly inhibitors; 360,000 tested, 0.2% active; AID 720542;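 further: 0% = vehicle wells and -100% = peptide control; nearly all actives have a fitted effect of over 45% in size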
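AMA1 (3D7) with his tag at 25 nM final met compounds first, then biotinylated RON2 peptide at 25 nM; detection used donor plus acceptor beads, 10 µg/mL apiece, read by AlphaScreen after 30 min at room temperature.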
SARS PLP yeast: SARS-CoV PLP inhibition in yeast. S. cerevisiae expressing SARS-CoV PLpro, growth rescue. 330,000 tested, 0.19% active. Potency, µM (series often up to 32.9 µM), for inactives: top-dose activity, positive = growth rescue, usual class: activators; calls by dose curve; further: 0% is about no effect; nearly all actives have a fitted effect of over 55% in size
NS1 inh: influenza NS1 inhibition; Potency, µM (doses to about 46.1 µM), without a hit: top-dose activity, positive = more growth; 270,000 tested, 0.4% active; AID 2326; calls by dose curve; further: actives are rising curves; nearly all actives have a fitted effect of over 50% in size
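S. cerevisiae expressing influenza A NS1, grown in glucose, washed, then diluted 1:100 into pH 6.0 -URA galactose medium with 23 nl compound. Growth recovery read as OD600; NS1-free strain serves as control.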
HCV inh: blocks hepatitis C virus. Huh7.5.1 HCVcc-Cre infection, luciferase reporter, 44 h. 340,000 tested, 3.4% active. AID 651820. Potency, µM (series often up to 41.8 µM), inactives show top-dose activity change, negative = inhibition, usual class: inhibitors; further: on the % scale 0 is the no-effect control and ±100 the full control effect
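Cells (1,000/well) were plated 4 h before compound, then infected with HCVcc-Cre virus (~0.5 moi). After 44 h further culture, infection was read as luciferase luminescence following a 15 min substrate incubation at room temperature.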
Pf growth 48h: inhibits P. falciparum growth in the first generation, 48 h. P. falciparum luciferase growth in erythrocytes, 48 h. Potency, µM (series often up to 28.7 µM), for inactives: at the highest dose activity change, negative = inhibition, usual class: inhibitors. 310,000 tested, 5.9% active. AID 504832; further: on the % scale 0 is the no-effect control and ±100 the full control effect
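Luciferase-expressing P. falciparum in infected erythrocytes (2% hematocrit, 0.1% parasitemia final) in RPMI 1640/0.5% Albumax were exposed to compound for 48 hours at 37 C, 5% CO2; growth read as luminescence.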
HCV inh confirm: HCV inhibition, cherry-pick confirmation; shares compounds with HCV inh; AID 720575; 640 tested, 78% active; HCVcc-Cre infectious virus cell assay, luciferase, inhibition; Potency, µM (series often up to 41.8 µM), for inactives: at the top dose activity, negative = inhibition, actives largely listed as inhibitors; further: nearly all actives have a fitted effect of over 80% in size
HCV host tox: counter-screen for HCV inhibitors: host cell cytotoxicity | shares compounds with HCV inh | Potency, µM (highest dose often 41.8 µM), inactives show at the top dose activity change, negative = cytotoxicity, most hits filed as inhibitors | 640 tested, 22% active | HCV host cell line cytotoxicity counterscreen;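 further: 44 h compound exposure; on the % scale 0 is the no-effect control and ±100 the full control effect; nearly all actives have a fitted effect of over 55% in size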
An asterisk follows results filed as active. Unless noted, the call rests on the fitted dose curve; in most records, active means well fitted curve in the direction sought with a large enough effect; inconclusive means small, poorly fitted or top-dose-only effect, or another doubt; inactive means no such curve, though single readings can be large; an effect the other way counts as inactive or inconclusive. Potency means the concentration at half of the fitted maximal effect.

How did Oc1ccc(C[C@H]2CNC(=S)N2CC2CCCN2C[C@H](Cc2ccc(O)cc2)N2C[C@H](Cc3ccccc3)N(CC3CCCCC3)C2=S)cc1 (stereo partly specified) do in these assays?
AMA1-RON2 inh: 50%; HCV inh: 2.5µM*; HCV inh confirm: 8.9µM*; HCV host tox: -19%

How did CC(C)n1c2ccccc2c2nnc(SCC(=O)Nc3ccccc3C(=O)O)nc21 do in these assays?
Pf growth 96h: -7%; AMA1-RON2 inh: -4%; SARS PLP yeast: 1%; HCV inh: 6%; Pf growth 48h: inconclusive

Results for COC(=O)C1=C(c2ccc(-c3ccccc3)c(F)c2)C[C@@H]2CC[C@H]1N2C(=O)N1CCOCC1 ?
Pf growth 96h: inconclusive; AMA1-RON2 inh: -2%; SARS PLP yeast: -8%; HCV inh: 3.5µM*; Pf growth 48h: inconclusive; HCV inh confirm: 7.9µM*; HCV host tox: 7µM*

What do the screens show for `O=c1c2cc(-c3ccccc3)sc2ncn1-n1cccc1`?
AMA1-RON2 inh: 2%; SARS PLP yeast: 2%; NS1 inh: 2%; HCV inh: 5%; Pf growth 48h: 109%

What do the screens show for `O=c1[nH]c2cc(C(F)(F)F)c(N3CCOCC3)cc2n(CP(=O)(O)O)c1=O`?
Pf growth 96h: 16%; Pf growth 48h: 12%

What do the screens show for `CCOC(=O)CCNC(=O)N1CCC(CCC(=O)NCc2ccc(F)cc2)CC1`?
Pf growth 96h: inconclusive; AMA1-RON2 inh: 20%; SARS PLP yeast: 1%; NS1 inh: 12%; HCV inh: 2%; Pf growth 48h: inconclusive

What do the screens show for `CCOC(=O)C1CCN(c2c(Nc3ccc(C)c(C)c3)c(=O)c2=O)CC1`?
Pf growth 96h: inconclusive; AMA1-RON2 inh: 7%; SARS PLP yeast: -2%; NS1 inh: -7%; HCV inh: -7%; Pf growth 48h: inconclusive

How did CCOc1ccc2nc(N/C(N)=N/C(=S)Nc3cccc(C)c3)nc(C)c2c1 do in these assays?
Pf growth 96h: inconclusive; AMA1-RON2 inh: 45%; SARS PLP yeast: -2%; NS1 inh: -6%; HCV inh: 5.6µM*; Pf growth 48h: inconclusive; HCV inh confirm: 7.9µM*; HCV host tox: -19%

How did COC(=O)C1=C(c2ccc3ccccc3c2)C[C@@H]2CC[C@H]1N2C(=O)N1CCCCC1 do in these assays?
Pf growth 96h: inconclusive; AMA1-RON2 inh: -2%; SARS PLP yeast: -13%; HCV inh: 7.9µM*; Pf growth 48h: inconclusive; HCV inh confirm: 11µM*; HCV host tox: 11µM*

What do the screens show for `COCC(C)n1c(SCC(=O)N2CCc3ccccc3C2)nc2ccccc2c1=O` (stereo unspecified)?
Pf growth 96h: 7.4µM*; AMA1-RON2 inh: -16%; SARS PLP yeast: -15%; NS1 inh: -27%; HCV inh: inconclusive; Pf growth 48h: inconclusive; HCV inh confirm: 20µM*; HCV host tox: -3%

Results for c1ccc(CNc2cccnc2)cc1 ?
AMA1-RON2 inh: 14%

How did c1ccc(Nc2ccccn2)nc1 do in these assays?
Pf growth 96h: 24%; AMA1-RON2 inh: 170%; SARS PLP yeast: 4%; NS1 inh: -3%; HCV inh: 5%; Pf growth 48h: 3%
